Test results taken from PubChem BioAssay (NCI).
This is part of a sample that, as a whole, favours compounds with a hit. Of some 83,000 tested, about 20% had one in any assay.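 The test compound was applied at a single concentration to cells in 96-well plates for 48 hours, and percent growth was recorded.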 Activity calls are given as the source filed them. Rule for the calls: active = growth percent below 10; inactive = the rest.

Test system: SK-MEL-28 melanoma
Experiment: NCI-60 one-dose screen, 48 h (100 = growth as untreated, 0 = no growth, -100 = all killed)
Settings: 10 µM unless noted

SMILES	growth
COC(=O)c1cc(-c2ccc(C)cc2)n(C(=O)CSc2nc3sc(C(N)=O)c(C)c3c(=O)n2Cc2ccccc2)n1	112% (inactive)
COc1cccc(OC)c1OC(=O)c1ccccc1	98.2% (inactive)
Oc1ccc2ccccc2c1C1NN=C(c2ccccc2)S1 (stereo not given)	23% (inactive)
Clc1ccc(Nc2ccnc(N3CCN(c4ccnc5cc(Cl)ccc45)CC3)n2)cc1	63.8% (inactive)
Cc1ccc(S(=O)(=O)N(c2ccc(Cl)cc2)c2ccc(Br)cc2C(=O)O)cc1	119% (inactive)
CCN1CCN(C(=S)SCC(=O)Nc2nc3ccc(OC)cc3s2)CC1	106% (inactive)
Cn1c2ccccc2c2nn(Cc3ccccc3)c(=O)nc21	126% (inactive)
Clc1ccc2c(N3CCN(c4ccnc(NC5CCCCC5)n4)CC3)ccnc2c1	36.8% (inactive)
NC(=S)N/N=C1\c2ccccc2-c2c(F)c(F)c(F)c(F)c21	113% (inactive)
NC(=O)c1cc(I)ccc1NC(=O)COc1ccc(Cl)cc1Cl	99.3% (inactive)
CCC12CCC3c4ccc(O)cc4CCC3C1CC(O)C2O (stereo not given)	67.2% (inactive)
O=C1NC(=O)C(CSc2ccccc2)(c2ccccc2)N1 (stereo not given)	112% (inactive)
C=C(C)COC(=O)c1ccccc1C(=O)OCC1(C)CO1 (stereo not given)	117% (inactive)
COc1ccc(NC(=O)COc2ccccc2)c(C(N)=O)c1	62% (inactive)
O=c1nc(NO)[nH]c(=O)n1Cc1ccc(F)cc1	102% (inactive)
NC(=O)c1cc(I)ccc1NC(=O)COc1ccccc1	57.7% (inactive)
O=C(Nc1ccccc1O)c1ccc(NS(=O)(=O)c2cccc3cccnc23)cc1	37.6% (inactive)
CC(=O)OC[C@H](O)[C@@]1(O)CC[C@H]2[C@@H]3CCC4=CC(=O)CC[C@]4(C)[C@H]3[C@@H](O)C[C@@]21C	114% (inactive)

SMILES	growth
COc1cc(NC(=O)COc2ccccc2)c(C(N)=O)cc1OC	70.1% (inactive)
COc1ccc(Nc2[nH]n(C3=Nc4ccccc4Sc4ccccc43)c(=O)c2C#N)cc1	64.7% (inactive)
COc1c(Cl)ccc2c(-c3nc4cc(Cl)c(F)cc4s3)cc(=O)oc12	111% (inactive)
Cn1c2ccc(Cl)cc2c2nn(C(=O)c3ccccc3)c(=O)nc21	125% (inactive)
CC(=O)Nc1ccc(S(=O)(=O)N/N=C\c2ccc(Cl)c(Cl)c2)cc1	115% (inactive)
COc1ccc(/C=C(\C#N)c2ccc(OC)cc2)cc1	80.6% (inactive)
CCCCNNC(=O)c1ccc(Br)cc1	53.2% (inactive)
CC(=O)c1cc(C)c(OC(=O)c2ccccc2)c(C)c1	117% (inactive)
Clc1nc(-c2ccccn2)nc2sc3c(c12)CCCCCC3	89.3% (inactive)
Oc1ccccc1/C=N/Nc1nc2ccccc2s1	83.3% (inactive)
COc1cccc(OC(=O)c2ccccc2)c1OC(=O)c1ccccc1	84.7% (inactive)
COC(=O)c1ccc(C(=O)Nc2ccccc2N)cc1	94.6% (inactive)
CCSc1nnc2c3cc(Br)ccc3n(C)c2n1	123% (inactive)
N#CCCN1CCN(CCC#N)C1=S	122% (inactive)
COC(=O)/C=C1/CCC2C3CCC4=CC(=O)C(Br)CC4(C)C3C(=O)CC12C (stereo not given)	94.5% (inactive)
NC(=O)c1cc(Cl)ccc1NC(=O)COc1ccccc1	69.3% (inactive)
CN1CCN(CCCn2c3c(sc4ncccc43)c(=O)n3nnc(-c4ccccc4)c23)CC1	111% (inactive)
